# Hit rate of the full screen: of about 48,000 compounds, about 13,000 (27%) showed an effect of 50% or more. This is one part of the list.
# Test system: Wolbachia pipientis
# Experiment: Anti-Wolbachia Cell-Based Screen
# Format: functional
# Design: scale not given: in the data most compounds retested in dose-response had high values
# Details: 5 µM
row,Structure (SMILES),Percent Effect
1,COCC(C)NC(=O)c1nnn(-c2ccc(OC)cc2)n1 (stereo not given),5.009%
2,COc1cc(N2CCCC(c3ncc[nH]3)C2)ncn1 (stereo not given),-14.93%
3,Cc1ccc(CN2CCn3c(CN(C)C(C)C)cnc3C2)s1.O=C(O)C(F)(F)F.O=C(O)C(F)(F)F,102.4%
4,CCOc1cncc(NCCc2nnc3ccccn23)n1,-20.41%
5,O=C(NC[C@H]1OC[C@@H](NC2CCC(F)(F)CC2)[C@@H]1O)c1ccccc1,-10.21%
6,Cc1nccn1CCC1CCN(C2CCC3(CCNCC3)CC2)CC1,84.73%
7,Cc1nc(NC(=O)OC(C)(C)C)sc1C(N)=O,1.161%
8,CCc1nnc2n1CCN(C(=O)c1cc3ccccc3[nH]1)C2,108.3%
9,COc1ccc(NC(=O)c2cccc(OC)c2OC)cc1,-22.1%
10,CCC(=O)N1CCCCC1c1nc(O)c2c(n1)CN(S(=O)(=O)CC)CC2 (stereo not given),126.4%
11,CC(C)n1cc(CN2CCCN(C(=O)CC3CCCO3)CC2)cn1 (stereo not given),115.9%
12,Cc1ccc(N2CCCC(NCC(=O)NC(C3CC3)C3CC3)C2)nn1 (stereo not given),84.95%
13,CC(C)c1nnc2n1CCN(C(=O)CN(C)Cc1ccccc1)C2,95.98%
14,Cn1c(C2CC2)nc2cc(NC(=O)C3CCOC3)ccc21 (stereo not given),-8.416%
15,Cc1ccc(C(=O)N2CCN(C)C3(CCC(=O)N(C)CC3)C2)c(F)c1 (stereo not given),104.4%
16,O=C(NCCc1cccs1)N1CCC[C@H]1CO,-11.14%
17,CC(C)(C)n1nnnc1CN(Cc1ccccc1)Cc1ccccc1Cl,144.9%
18,N#Cc1ccnc(N2CCC(c3nccn3Cc3cscn3)CC2)c1,9.295%
19,CC(C)(O)CSCCNCc1ccc(Cl)c2cccnc12,7.695%
20,CN1CCO[C@@H]2CN(C(=O)NCc3cccc(F)c3)CC[C@@H]2C1,89.36%
21,CC(C)c1noc(CCCC(=O)N2CCN(Cc3ccncc3)CC2)n1,9.979%
22,O=C(CCC1CCCO1)NCCCO (stereo not given),-3.139%

row,Structure (SMILES),Percent Effect
1,CC(C)c1ncc(C(=O)N(C)c2ccc(Br)cn2)s1,0.7212%
2,O=C(NCCC1Cc2ccccc2C1)N1CCCC(O)C1 (stereo not given),-12.54%
3,NC1(C(=O)NCCC2CN(Cc3ccco3)CCO2)CCCC1 (stereo not given),117.7%
4,NC[C@H]1CC[C@H](C(NC(=O)CC2CCCC2)c2ccccn2)CC1 (stereo not given in full),151%
5,Cc1cn2c(n1)CCC(NC(=O)c1cc(C(C)C)no1)C2 (stereo not given),2.478%
6,FC(F)(F)c1ccnc(N2CCCCCC2)c1,6.382%
7,CC(NC(=O)OC(C)(C)C)c1nnc(S(=O)(=O)Cc2ccc(Cl)cc2)o1 (stereo not given),137.4%
8,CN(Cc1cc(F)ccc1C#N)CC(C)(CO)CO,8.99%
9,Cc1ocnc1C(=O)N(C)[C@@H]1CC[C@@H](n2ccnc2C)[C@@H]1O,115%
10,CN(C)C(=O)c1cccc(CCNc2ccccc2S(C)(=O)=O)c1,-12.66%
11,COCC(=O)N1CC[C@@H](O)[C@@H]1Cc1ccccc1,-9.68%
12,CC(CCN1CCC(n2cc(CCO)nn2)CC1)c1ccccc1 (stereo not given),92.59%
13,CCC(CC)c1cc(CNC(=O)N2CCCN(C(C)=O)CC2)on1,-7.46%
14,CCc1cc(C(=O)NCC2CCN(Cc3cccc(C#N)c3)C2)on1 (stereo not given),4.535%
15,CS(=O)(=O)CCCN1CCOC2(CCc3ccccc32)C1 (stereo not given),-1.468%
16,COCCN(C)C[C@@H]1CN(c2nc(C)cc(C)n2)C[C@@H]1CO,106.7%
17,OCCC1CN(c2ncnc3[nH]cnc23)CCN1Cc1ccccc1F (stereo not given),-3.014%
18,CC(C)[C@@H]1CN(CC(=O)NCc2ccco2)C[C@H]1NS(=O)(=O)N(C)C,-2.04%
19,O=C(NCCNc1ccc(C(F)(F)F)cn1)c1cc(Cl)ccc1F,114.8%
20,Cc1ccc2oc(=O)n(CC(=O)N3CCC4(CC3)CN(C)C(=O)O4)c2c1,-3.778%
21,CN(C)S(=O)(=O)N1CCC(Cn2cccn2)CC1,2.027%
22,O=C1CN(C(=O)c2nnn(-c3ccc(C(F)(F)F)cc3)n2)CCN1,7.084%

row,Structure (SMILES),Percent Effect
1,COc1ccc(CN(C)C2CCN(C(=O)C(C)C)CC2)c2cccnc12,-16.31%
2,CS(=O)(=O)c1ccc(NC(=O)CSC(F)(F)F)cn1,0.5317%
3,CCSc1ccc(C(C)NC(=O)CNS(C)(=O)=O)cc1 (stereo not given),4.212%
4,Cc1cc(NC(=O)C(C)NCCn2cccn2)no1 (stereo not given),7.799%
5,CCN(CC)c1nc2sc(C(=O)NC(C)(C)C(=O)OC)cc2s1,3.402%
6,CN(C)C(=O)c1cncnc1-c1ccc(CNC(=O)C2CC2)cc1,73.6%
7,CCC(=O)N1CCc2nc3cc(OC)c(OC)cc3c(=O)n2CC1,-9.574%
8,c1nc2onc(C3CC3)c2cc1-c1nnc(C2CC2)o1,-6.537%
9,CN(C)C1CN(C(=O)Nc2cccc(OC(F)F)c2)C1,-11.25%
10,Cc1nnc([C@@H]2C[C@H]3CN(C(=O)c4sccc4C)C[C@H]3O2)[nH]1,-0.8336%
11,CCc1csc(C2CCCN(C(=O)CCn3cc(C)cn3)C2)n1 (stereo not given),-1.231%
12,COCc1nnn2c1CN(C(=O)c1ccnnc1)CCC2,-7.41%
13,CCn1cc(NC(=O)C2CCN(CCOC(C)C)CC2)cn1,-5.388%
14,O=C1NC[C@@]2(C(=O)O)CN(Cc3cccc(CN4CCOCC4)c3)C[C@@H]12,-10.55%
15,CCOCC1CN(S(C)(=O)=O)Cc2ncn(CC3CC3)c21 (stereo not given),-5.705%
16,Cc1cncc(C(=O)N2CCC(Cn3cc(-c4ccsc4)nn3)CC2)c1,-0.4456%
17,COc1ccc2cccc(CC(=O)NCCc3n[nH]c(=O)[nH]3)c2c1,-7.606%
18,Cc1nc([C@H]2C[C@@H]3CCN(Cc4cnn(C)c4)C[C@H]3O2)sc1C,3.707%
19,Cc1ccc(CNC(=O)N2CCN(Cc3ccsc3)CC2)n1C,2.843%
20,CCN1CCN(S(=O)(=O)N2CCCC2)[C@H]2CS(=O)(=O)C[C@H]21,-2.731%
21,CN1C[C@@H](n2cnc(-c3ccccc3)c2-c2c[nH]cn2)C[C@H]1C(=O)O,-2.319%

# From ChEMBL document CHEMBL3988442, “University of Dundee, Small-Polar-MMV Screening Library” (2021)
